# Measured values from PubChem BioAssay (EPA / NIEHS).
# Inconclusive results are not listed. Active and inactive are the calls of the source. How the source made its calls: active means hit-call score of the fitted dose curve at least 0.9, where 1 is the maximum; inconclusive means response in the unintended direction; inactive means score below 0.9.
# Columns and labels:
# [1] = target: Nuclear receptor subfamily 1 group I member 2 (Homo sapiens) (UniProt O75469); assay: NVS_NR_hPXR: NovaScreen (NVS) Nuclear Receptor Binding Assay for human Pregnane X Receptor (PXR) (AID 2283365);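 further: a drop in FRET signal versus DMSO baseline means the compound binds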
# How it was run: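 Human PXR binding measured by TR-FRET in a cell-free format, 2 h exposure. Single-concentration duplicates at 25 uM preceded concentration-response retests of actives; endpoint fitted positively relative to DMSO, loss of signal indicating binding.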
# [2] = target: Peroxisome proliferator-activated receptor gamma (Homo sapiens) (UniProt P37231); assay: NVS_NR_hPPARg: NovaScreen (NVS) Nuclear Receptor Binding Assay for human Peroxisome Proliferator-activated Receptor gamma (PPARg) (AID 2283370)
# How it was run: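 Fluorescence polarization readout of ligand binding to extracted human PPARg, measured at 2 h. Duplicate single-point screen at 25 uM, then concentration-series retesting; activity defined as signal loss versus DMSO.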
# PGR (gene 5241) = PGR (gene 5241) (UniProt P06401); assay: NVS_NR_hPR: NovaScreen (NVS) Nuclear Receptor Binding Assay for human Progestron Receptor (PR) (AID 2283360);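 further: active means loss of bound radioligand signal versus DMSO baseline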
# How it was run: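 Radioligand competition binding on receptor extracted from T47D cells, read by scintillation counting 18 h after dosing. Loss of signal versus DMSO; primary screen in duplicate at 25 uM, actives followed in concentration series.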
# [3] = target: rat Serotonin Transporter (SERT), Slc6a4 (gene 25553) (UniProt P31652); assay: NVS_TR_rSERT: NovaScreen (NVS) Transporter Assay for rat Serotonin Transporter (SERT) (AID 2283375)
# How it was run: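 Radioligand binding with competitive displacement on rat forebrain membrane preparations, counted by filtration and scintillation after 1 h. Primary single-point duplicates at 25 uM; active chemicals followed up in concentration-response. DMSO served as baseline.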
# [4] = target: Glucocorticoid receptor (Homo sapiens) (UniProt P04150); assay: NVS_NR_hGR: NovaScreen (NVS) Nuclear Receptor Binding Assay for human Glucocorticoid Receptor (GR) (AID 2283363);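 on AC50: activity is loss of specific radioligand binding signal relative to DMSO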
# How it was run: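 Competitive displacement of a labelled ligand was measured on cell-free receptor preparations after 16 h exposure. Initial testing used 25 uM in duplicate with plate controls; confirmed actives went into concentration series.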
# [5] = target: rat Androgen Receptor (AR), Ar (gene 24208) (UniProt P15207); assay: NVS_NR_rAR: NovaScreen (NVS) Nuclear Receptor Binding Assay for rat Androgen Receptor (AR) (AID 2283366)
# How it was run: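 Cell-free radioligand binding on extracts of prostate from testosterone-pretreated rats, read by filter-based scintillation counting 18 h after dosing. Loss of bound signal fitted positively versus DMSO; primary screen in duplicate at 25 uM, actives followed up in concentration series.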
# [6] = target: human Thyroid Receptor Alpha (TRa), THRA (gene 7067) (UniProt P10827); assay: NVS_NR_hTRa_Antagonist: NovaScreen (NVS) Nuclear Receptor Binding Assay for human Thyroid Receptor Alpha Antagonism (TRa) (AID 2283362);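 further: activity is loss of signal relative to DMSO baseline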
# How it was run: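 Actives from a duplicate 25 uM single-point screen were retested in concentration series. The cell-free antagonist-format binding assay was read by AlphaLISA chemiluminescence at 1 h, scored as signal loss relative to DMSO.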
# Sequence of human Thyroid Receptor Alpha (TRa), THRA (gene 7067) (P10827 whole entry, looked up): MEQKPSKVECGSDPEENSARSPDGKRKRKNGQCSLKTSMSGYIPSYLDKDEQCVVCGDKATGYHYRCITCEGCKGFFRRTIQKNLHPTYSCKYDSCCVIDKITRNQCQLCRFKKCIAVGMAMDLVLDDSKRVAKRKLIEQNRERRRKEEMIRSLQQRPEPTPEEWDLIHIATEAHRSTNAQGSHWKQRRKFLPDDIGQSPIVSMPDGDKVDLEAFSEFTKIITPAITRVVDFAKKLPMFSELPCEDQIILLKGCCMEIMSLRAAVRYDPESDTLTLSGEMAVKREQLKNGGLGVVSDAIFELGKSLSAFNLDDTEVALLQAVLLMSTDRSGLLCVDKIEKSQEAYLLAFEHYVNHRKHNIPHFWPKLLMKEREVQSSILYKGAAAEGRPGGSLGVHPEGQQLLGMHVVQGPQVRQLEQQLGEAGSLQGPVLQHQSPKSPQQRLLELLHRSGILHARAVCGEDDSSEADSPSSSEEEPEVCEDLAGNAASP
# Sequence of Peroxisome proliferator-activated receptor gamma (Homo sapiens) (P37231 whole entry, looked up): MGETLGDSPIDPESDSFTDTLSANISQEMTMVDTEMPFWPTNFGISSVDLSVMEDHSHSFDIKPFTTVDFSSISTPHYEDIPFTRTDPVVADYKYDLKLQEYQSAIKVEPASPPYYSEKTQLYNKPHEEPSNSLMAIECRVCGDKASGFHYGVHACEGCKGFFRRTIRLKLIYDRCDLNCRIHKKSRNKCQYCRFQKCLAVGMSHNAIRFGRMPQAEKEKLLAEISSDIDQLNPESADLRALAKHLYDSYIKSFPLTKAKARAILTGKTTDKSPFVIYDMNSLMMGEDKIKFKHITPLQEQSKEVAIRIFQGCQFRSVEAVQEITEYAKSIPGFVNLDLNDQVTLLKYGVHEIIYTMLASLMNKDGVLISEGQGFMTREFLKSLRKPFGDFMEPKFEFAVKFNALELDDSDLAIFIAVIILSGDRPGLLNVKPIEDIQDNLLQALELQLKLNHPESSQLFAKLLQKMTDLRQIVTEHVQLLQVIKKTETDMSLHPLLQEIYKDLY
# Sequence of Glucocorticoid receptor (Homo sapiens) (P04150 whole entry, looked up): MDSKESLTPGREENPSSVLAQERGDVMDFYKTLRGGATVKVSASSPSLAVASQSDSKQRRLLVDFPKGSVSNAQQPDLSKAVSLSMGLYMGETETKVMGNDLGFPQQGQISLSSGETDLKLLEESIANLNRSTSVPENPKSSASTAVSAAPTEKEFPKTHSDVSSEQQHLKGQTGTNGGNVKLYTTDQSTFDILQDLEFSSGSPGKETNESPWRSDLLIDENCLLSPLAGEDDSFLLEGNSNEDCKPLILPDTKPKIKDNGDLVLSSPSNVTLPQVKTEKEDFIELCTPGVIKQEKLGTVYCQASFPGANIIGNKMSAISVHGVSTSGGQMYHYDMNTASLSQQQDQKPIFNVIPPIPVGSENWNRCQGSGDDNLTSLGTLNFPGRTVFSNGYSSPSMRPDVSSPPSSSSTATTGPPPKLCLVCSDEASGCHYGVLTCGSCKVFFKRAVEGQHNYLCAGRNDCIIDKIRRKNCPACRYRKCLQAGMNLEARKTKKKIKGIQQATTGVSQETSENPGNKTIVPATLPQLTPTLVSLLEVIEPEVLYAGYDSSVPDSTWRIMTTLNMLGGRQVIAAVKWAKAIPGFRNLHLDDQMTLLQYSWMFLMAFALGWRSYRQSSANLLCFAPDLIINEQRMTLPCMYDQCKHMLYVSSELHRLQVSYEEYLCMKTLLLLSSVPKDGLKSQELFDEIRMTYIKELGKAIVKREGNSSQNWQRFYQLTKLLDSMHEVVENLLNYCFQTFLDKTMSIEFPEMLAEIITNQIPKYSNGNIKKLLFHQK
# Sequence of Nuclear receptor subfamily 1 group I member 2 (Homo sapiens) (O75469 whole entry, looked up): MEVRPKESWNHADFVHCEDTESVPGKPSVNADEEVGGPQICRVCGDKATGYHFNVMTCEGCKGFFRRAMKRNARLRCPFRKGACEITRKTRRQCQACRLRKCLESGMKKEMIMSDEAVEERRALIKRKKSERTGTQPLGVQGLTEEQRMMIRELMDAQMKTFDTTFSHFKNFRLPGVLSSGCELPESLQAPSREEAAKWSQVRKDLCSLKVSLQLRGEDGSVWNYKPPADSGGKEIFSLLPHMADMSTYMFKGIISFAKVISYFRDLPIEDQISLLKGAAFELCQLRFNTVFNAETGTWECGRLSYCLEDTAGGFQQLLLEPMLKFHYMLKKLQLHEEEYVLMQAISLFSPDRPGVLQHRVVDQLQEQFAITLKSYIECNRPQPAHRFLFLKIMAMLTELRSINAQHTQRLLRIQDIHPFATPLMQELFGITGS
# Sequence of PGR (gene 5241) (P06401 whole entry, looked up): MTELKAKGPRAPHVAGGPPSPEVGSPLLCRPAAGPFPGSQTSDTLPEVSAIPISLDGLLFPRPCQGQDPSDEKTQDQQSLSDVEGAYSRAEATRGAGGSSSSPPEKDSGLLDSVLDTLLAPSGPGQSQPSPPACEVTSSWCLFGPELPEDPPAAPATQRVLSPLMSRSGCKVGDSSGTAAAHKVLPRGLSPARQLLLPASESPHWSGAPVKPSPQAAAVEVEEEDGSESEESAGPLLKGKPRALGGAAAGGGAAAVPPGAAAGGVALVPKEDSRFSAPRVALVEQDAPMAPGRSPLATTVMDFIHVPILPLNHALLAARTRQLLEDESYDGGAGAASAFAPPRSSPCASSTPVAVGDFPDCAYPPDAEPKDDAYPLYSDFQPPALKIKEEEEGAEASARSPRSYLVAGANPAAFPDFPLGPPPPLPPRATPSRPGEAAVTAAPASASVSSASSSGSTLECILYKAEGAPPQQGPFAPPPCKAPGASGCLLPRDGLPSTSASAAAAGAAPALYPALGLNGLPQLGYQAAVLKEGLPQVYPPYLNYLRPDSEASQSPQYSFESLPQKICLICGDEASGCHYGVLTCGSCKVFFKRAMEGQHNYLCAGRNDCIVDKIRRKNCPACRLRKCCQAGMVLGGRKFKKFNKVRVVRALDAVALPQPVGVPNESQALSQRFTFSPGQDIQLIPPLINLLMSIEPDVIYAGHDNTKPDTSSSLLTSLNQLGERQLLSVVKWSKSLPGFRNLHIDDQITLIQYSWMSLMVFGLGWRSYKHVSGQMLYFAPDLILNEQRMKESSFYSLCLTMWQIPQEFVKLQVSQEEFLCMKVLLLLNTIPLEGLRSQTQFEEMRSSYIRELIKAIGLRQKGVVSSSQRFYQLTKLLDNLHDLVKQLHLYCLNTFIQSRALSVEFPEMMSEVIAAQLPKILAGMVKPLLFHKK
# Sequence of rat Androgen Receptor (AR), Ar (gene 24208) (P15207 whole entry, looked up): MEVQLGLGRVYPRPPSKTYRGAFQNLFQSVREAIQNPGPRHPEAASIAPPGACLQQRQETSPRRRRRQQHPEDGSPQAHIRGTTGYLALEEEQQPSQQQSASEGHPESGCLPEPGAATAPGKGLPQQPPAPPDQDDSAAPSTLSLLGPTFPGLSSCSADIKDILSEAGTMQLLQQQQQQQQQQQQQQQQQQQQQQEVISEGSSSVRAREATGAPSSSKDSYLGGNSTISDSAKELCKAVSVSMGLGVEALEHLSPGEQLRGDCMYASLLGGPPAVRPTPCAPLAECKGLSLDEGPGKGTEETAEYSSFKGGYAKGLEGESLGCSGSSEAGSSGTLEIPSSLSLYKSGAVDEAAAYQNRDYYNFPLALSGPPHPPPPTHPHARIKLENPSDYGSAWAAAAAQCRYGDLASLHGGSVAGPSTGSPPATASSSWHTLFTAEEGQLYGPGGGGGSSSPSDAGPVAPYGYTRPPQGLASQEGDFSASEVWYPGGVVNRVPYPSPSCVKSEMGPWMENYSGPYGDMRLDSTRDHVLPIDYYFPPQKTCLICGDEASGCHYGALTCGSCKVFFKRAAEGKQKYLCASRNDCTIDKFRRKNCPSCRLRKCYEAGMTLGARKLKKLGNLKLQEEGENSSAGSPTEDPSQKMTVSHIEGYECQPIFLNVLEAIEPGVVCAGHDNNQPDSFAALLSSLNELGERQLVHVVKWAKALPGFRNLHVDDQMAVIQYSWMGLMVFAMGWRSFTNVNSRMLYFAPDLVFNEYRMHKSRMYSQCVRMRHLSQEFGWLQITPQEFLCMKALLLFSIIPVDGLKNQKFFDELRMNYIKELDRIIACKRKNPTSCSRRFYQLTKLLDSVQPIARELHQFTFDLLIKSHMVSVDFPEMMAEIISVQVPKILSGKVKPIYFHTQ
# Sequence of rat Serotonin Transporter (SERT), Slc6a4 (gene 25553) (P31652 whole entry, looked up): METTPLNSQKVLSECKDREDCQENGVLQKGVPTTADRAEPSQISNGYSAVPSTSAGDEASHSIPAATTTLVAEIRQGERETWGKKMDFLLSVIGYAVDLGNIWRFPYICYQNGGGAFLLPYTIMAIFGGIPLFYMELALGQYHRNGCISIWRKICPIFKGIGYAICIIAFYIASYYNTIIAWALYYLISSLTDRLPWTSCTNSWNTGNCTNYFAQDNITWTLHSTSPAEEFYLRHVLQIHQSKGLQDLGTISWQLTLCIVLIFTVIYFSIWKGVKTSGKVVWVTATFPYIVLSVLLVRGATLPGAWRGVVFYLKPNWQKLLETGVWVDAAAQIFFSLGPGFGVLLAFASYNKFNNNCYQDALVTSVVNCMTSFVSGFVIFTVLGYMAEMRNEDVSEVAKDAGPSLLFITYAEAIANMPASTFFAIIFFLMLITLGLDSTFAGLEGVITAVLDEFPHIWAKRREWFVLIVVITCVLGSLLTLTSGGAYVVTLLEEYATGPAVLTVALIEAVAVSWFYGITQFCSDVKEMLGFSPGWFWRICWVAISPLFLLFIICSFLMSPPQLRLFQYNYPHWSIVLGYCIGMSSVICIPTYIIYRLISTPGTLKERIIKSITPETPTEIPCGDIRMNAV
compound,measurement,setting,value
O=c1cc(-c2ccccc2)oc2cc(O)cc(O)c12,outcome,[1],inactive
CCC/C=C/C=O,outcome,[1],inactive
same,outcome,[2],inactive
CN(CCOc1ccc(CC2SC(=O)NC2=O)cc1)c1ccccn1 (stereo unspecified),outcome,PGR (gene 5241),inactive
same,AC50,[3],2070 nM (active)
CC(C)c1cccc(O)c1,outcome,[1],inactive
CCCCCCCCCCCCCOS(=O)(=O)O,AC50,[4],2940 nM (active)
same,outcome,[1],inactive
same,AC50,[5],1700 nM (active)
same,AC50,[2],832 nM (active)
CC(C)C[C@H]1C(=O)N2CCC[C@H]2[C@]2(O)O[C@](NC(=O)[C@@H]3C=C4c5cccc6[nH]c(Br)c(c56)C[C@H]4N(C)C3)(C(C)C)C(=O)N12,AC50,[4],1440 nM (active)
same,AC50,[1],1040 nM (active)
NC(=O)NC1NC(=O)NC1=O (stereo unspecified),outcome,[1],inactive
CC(C)(C#N)c1cc(Cn2cncn2)cc(C(C)(C)C#N)c1,outcome,[1],inactive
CSc1nc(NC2CC2)nc(NC(C)(C)C)n1,AC50,[1],3050 nM (active)
c1ccc2[nH]ccc2c1,outcome,[6],inactive
same,outcome,[1],inactive
CCCCCCCCCCCCCCCC(=O)OC[C@H](O)[C@H]1OC(=O)C(O)=C1O,outcome,[6],inactive
same,outcome,[1],inactive
same,AC50,[2],25000 nM (active)
CCC(=O)/C=C/C1C(C)=CCCC1(C)C (stereo unspecified),outcome,[1],inactive
CCCCC[Si](OCC)(OCC)OCC,outcome,[1],inactive
O=Nc1ccc(Nc2ccccc2)cc1,AC50,[6],17600 nM (active)
same,outcome,[2],inactive
CCCC/C=C\CCCCCCCCCC=O,outcome,[1],inactive
same,outcome,[2],inactive
C#C[C@]1(O)CC[C@H]2[C@@H]3CCC4=Cc5oncc5C[C@]4(C)[C@H]3CC[C@@]21C,AC50,PGR (gene 5241),41500 nM (active)
same,AC50,[4],319 nM (active)
COc1cc(C(C)(C)C)c(O)c(C(C)(C)C)c1,outcome,[1],inactive
COc1c(Cl)c(Cl)c(Cl)c(Cl)c1Cl,outcome,[1],inactive
CC(C)=CCCC(C)=CCCC(C)=CCO,outcome,[1],inactive
CCN(CC)c1ccc(C(=C2C=CC(=[N+](CC)CC)C=C2)c2ccc(S(=O)(=O)O)cc2S(=O)(=O)[O-])cc1,AC50,[6],8030 nM (active)
CC(=O)O[C@]1(C(C)=O)CC[C@H]2[C@@H]3C[C@H](C)C4=CC(=O)CC[C@]4(C)[C@H]3CC[C@@]21C,AC50,[4],1.14 nM (active)
COc1ccc(O)cc1,outcome,[6],inactive
Cc1ccc(C=O)cc1,outcome,[4],inactive
O=C1OC2(c3cc(Br)c(O)c(Br)c3Oc3c2cc(Br)c(O)c3Br)c2c(Cl)c(Cl)c(Cl)c(Cl)c21,AC50,[4],3830 nM (active)
